Our source for the inhibition values is PubChem BioAssay AID1578 (Sanford-Burnham Center for Chemical Genomics, 2009).

Screen size: about 290,000 compounds; about 3,000 (1%) were called active. The sample holds actives, similar compounds and a random draw of the others, so the mix is not that of the screen. A number with no mark means an inactive call. No stated cut-off is given here; in the data, active means inhibition mostly above about 36% (no sharp cut-off); inactive means mostly below about 34%.

A short description of the assay: inhibition of NOD1-driven NF-kB reporter – cell-based, luminescence, uHTS, primary screen (AID 1578).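 Further: HEK-293T reporter cells stimulated with the NOD1 agonist gamma-tri-DAP.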 The note with it: NOD1-driven NF-kB luciferase reporter cells, at 4 µM, hits give high values.
On to `Cc1ccc(NC(=S)NNc2ncc(C(F)(F)F)cc2Cl)cc1`, for which the inhibition is 36.4%.
With `CCOC(=O)NC(=O)/C(C#N)=N\Nc1cccc(Cl)c1`, the inhibition is 55.7% (active).
Under `N#C/C(=C(/O)c1ccc2c(c1)OCO2)c1nc2cc(C(F)(F)F)ccc2s1` stands 86.4% (active); under `COc1ccc(S(=O)(=O)N2CCc3ccccc32)cc1C(=O)OCC(=O)c1c(N)n(C)c(=O)n(C)c1=O`, -11.1%; under `CC(=O)N1CCc2cc(S(=O)(=O)NCC(=O)NCc3ccc(F)cc3)ccc21`, -8%.
For the compound `CC(=O)Nc1cccc(NC(=O)CSc2nc3ccccc3o2)c1`, the inhibition is 43.3%.
For `CCOC(=O)C1=C(C)N(C)C(=S)NC1c1ccc(Cl)cc1Cl` (stereo not drawn), the inhibition was -11.6%.
With `CC(=O)c1c(C)[nH]c(C(=O)Nc2ccccc2Cl)c1C`, the inhibition is -16.6%.
For `COc1nc(N/N=C/c2ccc(C)cc2)nc(N2CCCCC2)n1`, the inhibition is -27.3%.
`CCN(CC)S(=O)(=O)c1cccc(NC(=O)COC(=O)CCC(=O)c2ccc(F)cc2)c1`: the inhibition is -40.1%.
Consider `O=C(O)c1ccc2cc[nH]c2c1`, for which the inhibition was 7%.
On to `COc1cc(/C=C(/Sc2nnc(-c3ccc(F)cc3)o2)C(=O)O)ccc1OC(F)F`, for which the inhibition is -21.8%.
With `COc1cc(-c2noc(C)c2-c2ccc3[nH]ccc3c2)cc(OC)c1OC`, the inhibition is 33.3%.
In the case of `CCCCCCCn1c2c(c(=N)c3ccccc31)CCC2`, the inhibition was 77.4% (active).
For `Cc1c(C)c2ccc(O)c(CN3CCN(C)CC3)c2oc1=O`, the inhibition is 2%.
Take `COc1ccccc1OCCCOc1ccc(/C=C2\SC(=O)NC2=O)cc1OC`: the inhibition was 54.4%.
Turning to `O=C(/C=C\Nc1ccc2c(c1)OCO2)c1ccc2c(c1)OCO2`, the inhibition was -48.7%.
`CC(=O)Nc1ccc(NC2=Nc3ccccc3N3C2=Nc2c(c(C)nn2-c2ccccc2)C3c2ccccc2)cc1` (stereo not drawn): the inhibition was 99% (active).
Turning to `Cc1nn(Cc2ccc(F)cc2)c(C)c1NC(=O)CCCn1nc([N+](=O)[O-])cc1C`, the inhibition was -34.8%.
Turning to `O=C(Nc1nc2ccc(F)cc2s1)c1ccccn1`, the inhibition was 107% (active).
In the case of `Cc1ccc(NC(=O)c2ccc(Nc3c([N+](=O)[O-])cc([N+](=O)[O-])cc3[N+](=O)[O-])cc2)cc1`, the inhibition is 4.8%.
For `CC(C)Oc1cccc(C(=O)C2CCCN(Cc3ccc4nonc4c3)C2)c1` (stereo not drawn) the value was 55.2% (active); for `O=C1OCCC1Sc1nnc(-c2ccccc2)o1` (stereo not drawn), 0.8%.
Under `CN1CCN(CCCNc2c(C=O)c(=O)[nH]c3ccccc23)CC1` stands -5.5%; under `C=CCOc1ccc2ccccc2c1/C=N/O`, -6.7%; under `CCn1c(SCC(=O)NC2CCCCC2)nnc1-c1ccccn1`, 2.9%.
`O=C(Cn1ncc(Cl)c(Cl)c1=O)N1CCN(S(=O)(=O)c2ccc3ccccc3c2)CC1`: the inhibition is 48.9%.
For `COc1ccc(/C=C/c2n[nH]c(=O)c(C#N)c2C)cc1` the value was 84.3% (active); for `CC(C)(C)NC(=O)COC(=O)c1ccccc1NC(=O)c1ccco1`, -42.8%.
On to `CCc1cccc(NC(=O)c2sc3nc4n(c(=O)c3c2C)CCC4)c1`, for which the inhibition is -29.9%.
With `Cc1onc(-c2c(Cl)cccc2Cl)c1C(=O)N/N=C(\N)COc1ccc(Cl)cc1`, the inhibition is 71.9% (active).
Turning to `O=C(CSc1cccc2cccnc12)N/N=C/c1ccc(O)cc1`, the inhibition was -3.1%.
Under `Cc1c(NC(=S)NC(=O)CC(C)C)c(=O)n(-c2ccccc2)n1C` stands -31.4%; under `C=CCn1c(=O)c2c(nc3n2CCS3)n(C)c1=O`, 5.1%.
Regarding `Cc1ccc(SCc2cc(=O)[nH]c(/N=C(\N)Nc3cccc4ccccc34)n2)cc1`, the inhibition was -11.6%.
Regarding `COc1cc(C(C(=O)NC2CCCCC2)N(Cc2ccco2)C(=O)c2cnccn2)cc(OC)c1OC` (stereo not drawn), the inhibition was -34.1%.
As to `CCOc1ccc2c(c1)OC(c1ccc(C)cc1)(C(F)(F)F)NC2=O` (stereo not drawn), the inhibition is 101% (active).
Under `COc1ccc(Cc2nnc(SCC(=O)NC3CCCC3)o2)cc1` stands 71.8% (active); under `Cc1nc(SCn2nnc3ccccc3c2=O)nc(C)c1C`, -13.8%; under `COc1ccc(/C=N/Nc2ncccc2[N+](=O)[O-])c(OC)c1`, -42.4%.
For `Cc1nc2ccccc2cc1C(=O)Nc1ccccc1Cl` the value was -21.8%.
With `c1ccc(C(c2nnnn2C2CCCC2)N2CCN(c3nc4ccccc4s3)CC2)cc1` (stereo not drawn), the inhibition is 8.2%.
For `COc1ccc(C2NC(=O)CCC2[N+](=O)[O-])cc1` (stereo not drawn) the value was -17.7%; for `CCOC(=O)C(C)NC(=O)c1cn(-c2ccc(OC)cc2)c(=O)c2ccccc12` (stereo not drawn), 1.9%; for `COc1ccccc1NS(=O)(=O)c1ccc2c(c1)NC(=O)C(C)S2` (stereo not drawn), 49.3%.
On to `Cc1nc(N)ncc1-c1ccc2c(c1)OCO2`, for which the inhibition is 2.9%.
For `Cc1ccccc1OCCCC(=O)Nc1nccs1`, the inhibition is 6.5%.
For the compound `O=C(NN1CCOCC1)c1ccc(Cl)cc1[N+](=O)[O-]`, the inhibition was -11.4%.
For `NC(=O)CSc1nc(C23CC4CC(CC(C4)C2)C3)nc2ccccc12`, the inhibition was 58.4% (active).
Turning to `COc1cccc(/C=N/Nc2ncnc(N)c2[N+](=O)[O-])c1OC`, the inhibition is 53.3%.
`CCOC(=O)C1CCCN(C(=O)CCCn2nnnc2CN2CCC(C)CC2)C1` (stereo not drawn): the inhibition was -6.9%.
For `CSc1nc(C)cc(OCCNS(=O)(=O)c2cc(C)ccc2C)n1` the value was -15%; for `CCS(=O)CCSc1nc2ccccc2s1` (stereo not drawn), -10.5%; for `COc1cc2ccc(=O)oc2c(CC=C(C)C)c1OC`, -5.1%.
For `CCC1(C)Cc2ccccc2-c2nc3n(c(=O)c21)CCS3` (stereo not drawn), the inhibition is 5.3%.
As to `O=C(NNC1=Nc2ccccc2SC1)c1ccc(F)cc1`, the inhibition was 18.7%.
Under `CCCOc1ccc(/C=C/C(=O)Nc2ccc([N+](=O)[O-])cc2)cc1` stands 76.6% (active); under `Cc1ccn2c(NCc3ccc4c(c3)OCO4)c(-c3ccc(O)cc3)nc2c1`, 3.7%; under `O=C(COc1ccc(Cl)cc1)NCCCn1ccnc1`, -7.5%.
For `Cc1ccccc1CC(=O)N1CC(C)OC(C)C1` (stereo not drawn), the inhibition is -15.5%.
As to `N#C/C(=C\c1ccc(Cl)c([N+](=O)[O-])c1)c1ccccn1`, the inhibition was 47.2% (active).
For `O=C(/C=C/c1ccc2c(c1)OCO2)c1ccccn1` the value was -6.5%; for `CCOC(=O)c1ccc(NC(=S)NCCc2ccccc2)cc1`, 0.7%; for `O=C(NCCc1ccccc1)C1(S(=O)(=O)c2ccc(Cl)cc2)CC1`, 7.4%.
In the case of `O=C(O)c1ccc(NCc2cccnc2)c([N+](=O)[O-])c1`, the inhibition is -17.4%.
With `CCOc1ccc(NC(=O)CCSc2nnc(C)s2)cc1`, the inhibition is 7.9%.
On to `N#Cc1c(N2CCCC(O)C2)nc(N)c2c(N)nc3c(c12)CC(=O)N3C12CC3CC(CC(C3)C1)C2` (stereo not drawn), for which the inhibition is 72% (active).
On to `COc1ccc(OC)c(N/C=C/C(=O)c2ccccc2)c1`, for which the inhibition was 62.5% (active).
Turning to `CCCCOC(=O)C1C2C=C[C@]3(CN(C(C)c4ccc(OC)cc4)C(=O)[C@H]13)O2` (stereo partly drawn), the inhibition was 11.8%.
In the case of `Cc1c(-c2ccccc2)sc2nc[nH]c(=S)c12`, the inhibition is -35.9%.
Under `CCOC(=O)Cc1csc(NC(=O)c2sc3nc4cc(C)ccc4cc3c2N)n1` stands -55.6%.
Regarding `CC(=O)Nc1ccc(Nc2nc(-c3sc(NC(C)=O)nc3C)cs2)cc1`, the inhibition was 32.9%.
`Oc1csc(Cc2nc(-c3ccc(-c4ccccc4)cc3)cs2)n1`: the inhibition was 31.2%.
In the case of `Cc1ccc(C)c(OCC(=O)Nc2cccc(S(=O)(=O)NC3=NCCCCC3)c2)c1`, the inhibition is -2.9%.
As for `O=C(CP(=O)(c1ccccc1)c1ccccc1)Nc1cccc(CP(=O)(c2ccccc2)c2ccccc2)c1`, the inhibition is 7.2%.
For `O=S(=O)(c1ccc(Cl)cc1)n1cnc2ccccc21`, the inhibition was -31.4%.
As for `CC(=O)c1ccc(N2CCN(C(=O)CN(C)S(=O)(=O)c3cnc[nH]3)CC2)cc1`, the inhibition is -22.7%.
With `COCCNC(=O)C(C)N1c2cccc3cccc(c23)S1(=O)=O` (stereo not drawn), the inhibition is -37.7%.
For the compound `C=CCc1cccc(/C=N/NC(=O)C(C)Nc2ccc(C)cc2)c1O` (stereo not drawn), the inhibition was 30.7%.
In the case of `CCCn1c(SCC(=O)Nc2nnc(C(C)C)s2)nc2c1c(=O)n(C)c(=O)n2C`, the inhibition is 34%.
Regarding `CSCCC(NC(=O)C1CCC(C)CC1)C(=O)N1CCN(c2ccccn2)CC1` (stereo not drawn), the inhibition is 4.8%.
In the case of `CC(=O)N1CCc2cc(S(=O)(=O)Nc3cccc(C(F)(F)F)c3)ccc21`, the inhibition is 30.6%.
Under `c1ccc(CSc2nnc(Cc3ccccn3)o2)cc1` stands -32.5%.
Under `O=C(c1ccc(Cl)cc1)N1CCCCC(Sc2nnc(-c3ccc4c(c3)OCO4)o2)C1=O` (stereo not drawn) stands 57.8% (active); under `O=S(=O)(c1ccc(S(=O)(=O)n2cnc3ccccc32)cc1)N1CCCCCC1`, 8.9%; under `COc1cc(/C=N/NC(=O)C2C3CCCCC32C)cc(Br)c1O` (stereo not drawn), 6.5%.
For `CCn1nc(C)c(NC(=O)/C=C/c2cnn(C)c2C)c1C` the value was 11%.
Turning to `CSc1nc2c(c(=O)[nH]1)CCCC2`, the inhibition is -21.3%.
Under `Oc1c(C(Nc2ccccn2)c2cccnc2)cc(Cl)c2cccnc12` (stereo not drawn) stands 15.5%.
For `CCOc1cc(/C=N/NC(=O)C(=O)NCc2ccc3c(c2)OCO3)ccc1OCC(=O)N1CCOCC1` the value was -4.3%; for `NC(=O)CSc1nc2ccccc2c(=O)n1Cc1ccccc1`, -16%.
Under `Cc1ccc(S(=O)(=O)c2nnn3c2nc(N2CCCCC2)c2ccccc23)cc1` stands -42.5%; under `O=C1/C(=C\c2ccc(O)cc2)SC(=S)N1Cc1ccccc1`, -9.6%.
